The results in this text go back to PubChem BioAssay (NCI).

Several values for one entry are separate records, joined by “and”; a condition that tells them apart may be missing. Identical values can stand only once. This is part of a sample that, as a whole, favours compounds with a hit. Of some 79,000 tested, about 15% had one in any assay. More than one record can exist for a structure, and the calls need not agree. Activity calls are given as the source filed them. No stated cut-off is given here; in the data, active means growth inhibition above about 70%; inactive means the rest.

The assay can be described thus: NCI Yeast Anticancer Drug Screen. Data for the rad50 strain (AID 155).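 Further: 0% = growth of vehicle-only cultures of the same strain.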 The conditions noted are these: S. cerevisiae rad50 strain growth inhibition; at 50.0 µM; stronger effect = higher value. Summed up:
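A DNA repair-deficient yeast mutant serves as the test organism; compound-induced growth inhibition is calculated against vehicle-treated cells.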
`O=[N+]([O-])c1cc[n+]([O-])cc1`: the growth inhibition is 46.1% (inactive) and 83.2% (active). Take `CC1(C)CC(=O)C(/C=N/c2nc(-c3ccccc3)cs2)=C(O)C1`: the growth inhibition is 89.9% (active). Take `Nc1nc(N)c2nc(CNc3ccc(C(=O)NC(CCC(=O)O)C(=O)O)cc3F)cnc2n1` (stereo not drawn): the growth inhibition was 43% (inactive). Take `COC(=O)CC1(O)C(/C=C/c2ccccc2)C(C(=O)OC)C(=O)C(C(=O)OC)C1C(=O)OC` (stereo not drawn): the growth inhibition is 38.9% (inactive). As to `CC(C)(C)c1ccc(NS(=O)(=O)c2ccc(N)cc2)cc1`, the growth inhibition is 98.3% (active). Take `CCN(CC)CCNc1ccc([N+](=O)[O-])c2nc3ccccc3c(N)c12`: the growth inhibition is 74.3% (active). For the compound `CCCCN(CCCC)C(=O)/C=C/c1ccccc1`, the growth inhibition is 93.3% (active). Regarding `O=c1[nH]c(-c2ccccc2)nc2c1sc1nc3ccccc3n12`, the growth inhibition was 13.4% (inactive). With `O=[N+]([O-])c1ccc2c(c1)/C(=N/N=C1c3ccccc3Cc3ccccc31)c1cc([N+](=O)[O-])cc([N+](=O)[O-])c1-2`, the growth inhibition is 82.7% (active). With `CC(C)C(C)/C=C\C(C)C1CCC2C3=CC=C4CC(O)CCC4(C)C3CCC21C` (stereo not drawn), the growth inhibition was 83.2% (active).

As for `O=C1Nc2ccc(Br)cc2C1=Nc1ccc2c(c1)OCO2`, the growth inhibition was -9.9% (inactive). On to `CCCCOCn1c(=O)[nH]c(=O)c2cc(Br)ccc21`, for which the growth inhibition was 18.7% (inactive).

As for `Cc1ccc(S/C(=C\C(=O)O)c2ccccc2)cc1`, the growth inhibition is 41.9% (inactive). On to `O=[N+]([O-])/C=C/c1cc(Cl)c(/C=C/[N+](=O)[O-])cc1Cl`, for which the growth inhibition is 79.7% (active).

Turning to `Cc1cc(S(=O)(=O)Nc2nnc3cnc4ccccc4n23)c(S)cc1Cl`, the growth inhibition is -14.9% (inactive).

`O=C(/C=C/c1cc(Cl)cc(Cl)c1O)c1cccc(O)c1`: the growth inhibition was 94% (active). In the case of `NC1CCCCC1N.Nc1c(N=Nc2ccc(-c3ccc(N=Nc4cc(S(=O)(=O)[O-])c5ccccc5c4N)cc3)cc2)cc(S(=O)(=O)[O-])c2ccccc12.[OH3+].[OH3+].[Pt+4]` it was 86.7% (active); in that of `COC(=O)CCC(NC(=S)N/N=C(\C)c1ccccn1)C(=O)OC` (stereo not drawn), 77.5% (active). On to `NC(=O)C(=O)NNc1ccccc1`, for which the growth inhibition was 95.5% (active). `COc1cc(C2SCC(=O)N2c2ccc(-c3ccc(-n4c(-c5ccccc5)nc5ccccc5c4=O)cc3)cc2)ccc1O` (stereo not drawn): the growth inhibition is 58.4% (inactive). In the case of `COc1ccc(/C=C/c2sc3ccccc3[n+]2CCCCI)cc1OC` it was 74.9% (active). In the case of `Cc1c(C(C)C)cc(OCCO)cc1C(C)C` it was 68.7% (inactive).

For `Cc1cc(NCCCCCCCCNc2cc(C)nc3cc(N)ccc23)c2ccc(N)cc2n1`, the growth inhibition is 90.2% (active). As to `C=C(Cl)COC(=O)Nc1cccc(Cl)c1`, the growth inhibition was 82% (active). In the case of `CC(=O)OC1CC2C(C)(C)C(=O)C=C[C@]2(C)C2CCC3(C)C(=CCC3[C@H](CO)C[C@H](O)C(=O)C(C)(C)O)[C@]12C` (stereo partly drawn) it was 44.9% (inactive); in that of `COc1ccc(/C=C/C(=O)c2ccccc2)cc1OC`, 6.55% (inactive) and 84.3% (active). Consider `COc1c(O)c(C=O)c(Br)c(C=O)c1O`, for which the growth inhibition was 98.2% (active).

For `O=[N+]([O-])c1cc(Cl)cnc1Br`, the growth inhibition was 88.5% (active).

Turning to `Cc1ccc2c(c1)C1(SC(C)C(=O)N1c1ccc(Cl)cc1)C(=O)N2` (stereo not drawn), the growth inhibition is 98.8% (active). With `COc1cc(CSc2ccc(O)cc2)cc(O)c1O`, the growth inhibition was 60.8% (inactive). As to `Cc1ccc2c3ccc4c(c3n(C)c2c1)C(=O)C=CC4=O`, the growth inhibition was 57.8% (inactive). For `O=C(Nc1ccc(Cl)cc1)Nc1nnc2nc(C(C(=O)c3cccc([N+](=O)[O-])c3Cl)c3nc4nnc(NC(=O)Nc5ccc(Cl)cc5)n4[nH]c3=O)c(=O)[nH]n12` the value was 99.5% (active); for `O=C(O)C1CC(c2ccccc2)=NN1c1ccccc1` (stereo not drawn), 19.4% (inactive).

As for `CCCCc1ccc(-n2c(C)c(COC(=O)NC)c(COC(=O)NC)c2C)cc1`, the growth inhibition is 90.6% (active). On to `CCC(=O)c1cc(C(=O)C(=S)SC)cc(C(=O)C(=S)SC)c1`, for which the growth inhibition is 85.4% (active). On to `CCn1c(O)c(C=Nc2ccccc2)s/c1=N/Nc1nc(-c2ccccc2)cs1`, for which the growth inhibition is 41.7% (inactive). Consider `Cc1ccccc1N=C(NO)c1ccccc1`, for which the growth inhibition was 90.6% (active). Turning to `Cc1nc2ccccc2nc1NNc1ccccc1`, the growth inhibition was 81.3% (active).
